We go through 92 compounds from PubChem BioAssay AID1159606 (Sanford-Burnham Center for Chemical Genomics, 2016).

Hit rate of the full screen: of about 360,000 compounds, about 7,300 (2%) were called active. The sample holds actives, similar compounds and a random draw of the others, so the mix is not that of the screen. Rule as the data show it: active = inhibition above about 50%; inactive = the rest.

The nature of this experiment: blockers of TWEAK-induced Fn14 reporter activity – luciferase reporter cells, uHTS, primary screen (AID 1159606). The following applies: TWEAK-stimulated Fn14 reporter cells, luciferase luminescence, 8 h; at 10 µM; stronger effect = higher value. In general terms: In a reporter assay the amount or activity of a reporter protein is the signal.
On to `CCOCCCN(C)C1CCN(C(=O)c2oc3ccccc3c2NC(=O)Cc2cccc([N+](=O)[O-])c2)CC1`, for which the inhibition – broadly, the drop in the measured response relative to a control, in per cent – is -1.52% (inactive).

As for `CCC1CCCCN1C(=O)Nc1cccc(NC(=O)N2CCCCC2CC)c1` (configuration not stated), the inhibition was -4.07% (inactive).

In the case of `O=C(Nc1ccn(Cc2ccccc2)n1)c1n[nH]c([N+](=O)[O-])c1Cl`, the inhibition was 73.8% (active).

As for `CC(C)Oc1ccc(CCc2n[nH]c(=S)n2Cc2ccccc2)cc1`, the inhibition was -6.3% (inactive).

Regarding `O=C(O)Cc1ccc(NCc2ccccc2Cl)cc1`, the inhibition was 22.4% (inactive).

On to `COc1ccc(C(=O)NC2CCCc3c2cnn3-c2cccc(C)c2C)c(OC)n1` (configuration not stated), for which the inhibition is 57.5% (active).

`OCC1(CO)CC2(C1)CC(CO)(CO)C2`: the inhibition is 15.3% (inactive).

As for `Clc1ccccc1Nc1nc(NCc2cccs2)nc2ccsc12`, the inhibition was 12.1% (inactive).

Regarding `CO/N=C(\N)c1ccc([N+](=O)[O-])cc1`, the inhibition was 0.74% (inactive).

In the case of `CCCCNC(=O)C[C@@H]1C[C@@]2(C(=O)OCC)CCC=C2N(Cc2ccco2)C1=O`, the inhibition was 11% (inactive).

As to `COc1ccc(-c2csc(NC3OC(=O)c4ccccc43)n2)cc1` (configuration not stated), the inhibition is 66.2% (active).

As to `CCN1CCN(CCNC(=O)c2ccc3c(c2)NC(=O)/C(=C\c2cccc(Cl)c2)S3)CC1`, the inhibition was -66.6% (inactive).

In the case of `CCC(C)N(C(=O)CSc1nnnn1-c1ccccc1OC)C1CCS(=O)(=O)C1` (configuration not stated), the inhibition was 14.9% (inactive).

With `CCOc1c(Nc2cccc(Cl)c2)c(=O)c1=O`, the inhibition is 6.24% (inactive).

For the compound `Clc1ccc(COn2c(-c3ccc(Cl)cc3Cl)nc3ncccc32)cc1`, the inhibition was 11.7% (inactive).

For the compound `CC(C)(C)n1ncc2c(=O)n(Cc3ccc(Cl)cc3)cnc21`, the inhibition was 68.2% (active).

Turning to `CS(=O)(=O)/C(C#N)=C/c1cccn1S(=O)(=O)c1ccc([N+](=O)[O-])cc1`, the inhibition is -15.1% (inactive).

Regarding `COc1cc(N2C(=O)CSC2=S)cc(OC)c1OC`, the inhibition is 58.5% (active).

Turning to `CCCCC[C@H](C)N1C[C@@H](COCc2ccccc2)Oc2cc(N3CCC[C@@H]3CO)ccc2S1(=O)=O`, the inhibition is 9.1% (inactive).

Consider `O=C(Nc1ccc(CSc2ccccc2)cc1)c1ccc(CN2CCOCC2)cc1`, for which the inhibition was 62.3% (active).

On to `COC(=O)c1cc(Oc2ccc(S(=O)(=O)N3CCOCC3)cc2[N+](=O)[O-])cc(C(=O)OC)c1`, for which the inhibition is 3.34% (inactive).

Consider `Cc1ccc(S(=O)(=O)N(CC(=O)N/N=C/c2ccc(F)cc2)c2cccc3cccnc23)cc1`, for which the inhibition is -1.02% (inactive).

With `COCCc1nn2c(=O)cc(COC(=O)c3cc(OC)c(OC)c(OC)c3)nc2s1`, the inhibition is 2.03% (inactive).

`O=C(C[C@H]1C[C@H](C(=O)N2CCOCC2)[C@@]2(CCC3CCCC3)c3[nH]c4ccc(Cl)cc4c3CCN2C1=O)NCc1ccco1`: the inhibition is 32.8% (inactive).

Take `CC(=O)c1c(C)[nH]c(C(=O)COC(=O)c2cccc(S(=O)(=O)N(C)c3ccccc3)c2)c1C`: the inhibition was 101% (active).

As to `CCOC(=O)c1c(-c2ccc(C)cc2)csc1/N=C(\C)C1=C(O)c2ccccc2C1=O`, the inhibition was 66.2% (active).

As for `O=C(c1ccccc1)N1CCN(c2cc(-c3ccccc3)nc3cc(-c4cccc(Cl)c4)nn23)CC1`, the inhibition is 50.7% (active).

On to `Clc1cccc(N=C2NN=C(c3ccc4c(c3)OCCO4)CS2)c1`, for which the inhibition was 84.4% (active).

For `CN1CCN(S(=O)(=O)c2cccc(C(=O)Nc3cccc(S(N)(=O)=O)c3)c2)CC1`, the inhibition was 14.8% (inactive).

As to `O=C(OCC(=O)N1CCN(C(=O)c2ccco2)CC1)c1c(Cl)cccc1Cl`, the inhibition was 3.09% (inactive).

For `COc1ccc(C2OC(CCc3ccccc3)Cc3[nH]c(=S)[nH]c(=O)c32)cc1` (configuration not stated), the inhibition is -31.7% (inactive).

Take `c1cc(-c2ccc3[nH]ccc3c2)n2ccnc2c1`: the inhibition is -2.85% (inactive).

With `NC(=O)[C@H]1CC2(CC(c3cccc(NC(=O)[C@H]4CCC(=O)N4)c3)=NO2)CN1C(=O)c1ccccc1C(=O)c1ccccc1` (some centres not stated), the inhibition was -12.2% (inactive).

Turning to `CCCNCc1cc(OCC)c(OCC(=O)Nc2ccccc2)cc1Br`, the inhibition was 3.35% (inactive).

`COc1ccc(C(=O)NC(C)CCc2ccccc2)c(OC)c1` (configuration not stated): the inhibition was -8.93% (inactive).

As to `Cc1ccc(S(=O)(=O)N(C)c2ccc(OCC(=O)OCC(=O)N(CC#N)c3ccccc3)cc2)cc1`, the inhibition was -12% (inactive).

Regarding `CN1CCN(c2ccc([N+](=O)[O-])c(Sc3nc4ccccc4[nH]3)c2)CC1`, the inhibition was 17% (inactive).

Take `O=C(NCCc1ccccc1)c1cccc(NC(=O)c2ccccc2)c1`: the inhibition was -19.1% (inactive).

As for `COc1ccc(NC(=S)NC2CCS(=O)(=O)C2)cc1` (configuration not stated), the inhibition was -0.47% (inactive).

Consider `CCc1ccc(CN(C)C(=O)CCc2nnc(-c3ccc(-c4ccccc4)cc3)o2)nc1`, for which the inhibition is 35.3% (inactive).

Take `CN(Cc1ccc(F)cc1)C(=O)CN1C(=O)c2ccccc2S1(=O)=O`: the inhibition is 7.88% (inactive).

Take `Cc1ccccc1OCC(=O)NNC(=O)c1cc(S(=O)(=O)N(C)C)ccc1N1CCCC1`: the inhibition was -9.51% (inactive).

As to `N/C(=N\OC(=O)CCC1CCCCC1)c1ccccn1`, the inhibition is 18.4% (inactive).

Take `CC1CN(C(=O)CN2C(=O)NC(C)(c3ccccc3)C2=O)CC(C)O1` (configuration not stated): the inhibition was 0.1% (inactive).

Turning to `C=C(C)C(=O)O[C@H]1C/C(C)=C\C(=O)/C=C(\C)[C@H](O)[C@@H]2OC(=O)C(=C)[C@@H]21`, the inhibition was 68.2% (active).

With `COC(=O)[C@]12CCCCC=C1N(Cc1ccc(Cl)cc1Cl)C(=O)[C@H](CC(=O)NCc1cccc3ccccc13)C2`, the inhibition is 5.94% (inactive).

Take `Cc1cccc(C(=O)Nc2nnc(S(=O)(=O)N3CCCCCC3)s2)c1`: the inhibition was -46.1% (inactive).

Consider `COc1cc(C)c(CN2CCN(C(=O)CCC(=O)c3ccc(C)s3)CC2)cc1OC`, for which the inhibition was 11.6% (inactive).

On to `CCCC(C)C(=O)Nc1ccc(NC(C)=O)cc1` (configuration not stated), for which the inhibition is -11.6% (inactive).

`CC(=O)c1c(C)[nH]c(C(=O)COC(=O)c2cccs2)c1C`: the inhibition was -16.3% (inactive).

In the case of `Oc1ccc2nc(Cc3ccccc3)[nH]c2c1`, the inhibition is -12.2% (inactive).

Take `Cc1cc(Cl)c(S(=O)(=O)N(C)C)cc1OCC(N)=O`: the inhibition was 12.6% (inactive).

Turning to `Cc1ccc(-c2nc3c(C)cc(Br)cn3c2Cc2ccccc2)cc1`, the inhibition was 13.1% (inactive).

As to `CCCCNC(=O)OC1CC2CC1[C@H]1CCCCN1C2=O` (some centres not stated), the inhibition was 7.93% (inactive).

With `CC(C)COC(=O)n1c(=O)oc2ccc(S(=O)(=O)N3CCCCC3)cc21`, the inhibition was 19.6% (inactive).

Turning to `CCOc1ccc(NC(=O)CN(C)C(=O)CSc2ccccc2)cc1OCC`, the inhibition was 2.8% (inactive).

Regarding `Cc1ccc(OCC(=O)N2CCN(S(=O)(=O)c3ccc(Cl)s3)CC2)cc1C`, the inhibition is 10.7% (inactive).

Regarding `O=C(c1ccco1)N1CCN(C(=O)C2CCCN(S(=O)(=O)c3cccc4nsnc34)C2)CC1` (configuration not stated), the inhibition was 62.4% (active).

With `COc1cccc(-c2cc(NC(C)=O)c3ncc(-c4cccc(C(C)=O)c4)n3c2)c1`, the inhibition was 12.6% (inactive).

On to `Cc1ccc(-c2cn3cc([N+](=O)[O-])ccc3n2)cc1`, for which the inhibition was 76.3% (active).

As to `COC(=O)c1ccccc1NC(=O)CSc1n[nH]c(-c2ccncc2)n1`, the inhibition is -4.67% (inactive).

In the case of `CC(=O)c1ccc(OCCCC(=O)Nc2ccc(C)c(S(=O)(=O)N3CCOCC3)c2)cc1`, the inhibition is -0.59% (inactive).

On to `CCN(CC)C(=O)c1sc2nc(-c3ccccc3)ccc2c1N`, for which the inhibition is 69.9% (active).

Turning to `COc1ccc(N(C(=O)c2snc(C(N)=O)c2N)C(C(=O)NC2CCCC2)c2ccc(C)o2)c(OC)c1` (configuration not stated), the inhibition was 22.4% (inactive).

Consider `O=C(CNC(=O)C(c1ccccc1)c1ccccc1)N/N=C\c1ccc2c(c1)OCO2`, for which the inhibition is -46.1% (inactive).

Regarding `CCCCOC(=O)c1ccc(NC(c2ccc(C)cc2)P(=O)(OC)OC)cc1` (configuration not stated), the inhibition was 4.7% (inactive).

Regarding `CCCCCN(C(=O)CCC(=O)OCCOc1ccc(OC)cc1)c1c(N)n(CCCC)c(=O)[nH]c1=O`, the inhibition is -5.75% (inactive).

As for `COc1cccc(-c2cc3nc(NCCOc4ccccc4Cl)n(C)c(=O)c3s2)c1`, the inhibition was 15.1% (inactive).

With `COc1ccc(-c2c(C)cc3oc(=O)cc(-c4ccccc4)c3c2C)cc1F`, the inhibition is -37% (inactive).

Take `Cc1ccc(S(=O)(=O)N2CCC(=O)N([C@H](COCc3ccccc3)Cc3ccccc3)CC2)cc1`: the inhibition was 1.7% (inactive).

Turning to `N#Cc1cccc(NC(=O)c2cc(C3CCCCN3C(=O)CCc3ccccc3)on2)c1` (configuration not stated), the inhibition was 26.1% (inactive).

In the case of `O=c1c2sccc2nc(SCc2cc(=O)n3ccccc3n2)n1-c1ccc(Br)cc1`, the inhibition was -8.13% (inactive).

On to `Cc1cc(C)cc(C(=O)OCC(=O)NCCNC(=O)COC(=O)c2cc(C)cc(C)c2)c1`, for which the inhibition was -2.52% (inactive).

With `CC(=O)N1Cc2cc(C(=O)NCc3cccc(F)c3)nc(-c3cccc(C4=CCCC4)c3)c2[C@H]1CCO`, the inhibition was -25.9% (inactive).

`Cc1cccc(CN2CCN(C3CN(Cc4ccccc4)S(=O)(=O)C3)CC2)c1` (configuration not stated): the inhibition was -19.1% (inactive).

For `CCC(=O)N1Cc2cc(C(=O)NCc3cccc(F)c3)nc(-c3cccc(C4=CCCC4)c3)c2[C@H]1CCO`, the inhibition was -7.06% (inactive).

Regarding `COc1ccc(-c2cc(C(F)(F)F)nc(S(C)(=O)=O)n2)cc1OC`, the inhibition was 76.2% (active).

On to `Cc1ccc(CNC(=O)c2ccc3c(c2)S(=O)(=O)c2ccccc2C3=O)cc1`, for which the inhibition is -18% (inactive).

As to `COc1ccc(/C(O)=C2/C(=O)C(=O)N(c3nc(C)c(C)s3)C2c2ccco2)cc1` (configuration not stated), the inhibition was 15.4% (inactive).

With `O=C(NCCCO)c1cc2c([nH]c3ccccc32)c(-c2ccc(F)cc2)n1`, the inhibition is 54.8% (active).

For `COc1cc(C(=O)N2CCN(C)CC2)cc(OC)c1OC`, the inhibition was 6.59% (inactive).

As to `O=C(Nc1cccc(-c2nnc(-c3ccccc3)o2)c1)C1CCCO1` (configuration not stated), the inhibition is 10.7% (inactive).

In the case of `CCc1ccc([C@@H]2CC(=O)[C@@H]3CN(S(=O)(=O)c4ccc(C)cc4)[C@H](c4ccc(Cl)cc4)C[C@@H]3N2S(=O)(=O)c2ccc(C)cc2)cc1`, the inhibition is -18.3% (inactive).

Regarding `COc1ccc(NC(=O)C2Cc3c(-c4ccc5c(c4)OCO5)ccnc3O2)cn1` (configuration not stated), the inhibition was 14.2% (inactive).

Turning to `CC1CN(C(=O)CCC(=O)NCCCN2CCC(Cc3ccccc3)CC2)c2cc(Cl)ccc2O1` (configuration not stated), the inhibition was -12.8% (inactive).

For `O=C(NCc1ccc2c(c1)OCO2)c1cc([N+](=O)[O-])ccc1N1CCOCC1`, the inhibition was 9.16% (inactive).

On to `Cc1ccccc1Cn1nc(C)c(NC(=O)C(F)(F)F)c1C`, for which the inhibition was -0.38% (inactive).

Consider `Cc1cc(-c2nnc(SCC(=O)Nc3ccc(F)cc3)n2N)n[nH]1`, for which the inhibition is 1.35% (inactive).

On to `COc1ccc2c(c1)C=CC1(O2)N(CCO)c2ccccc2C1(C)C` (configuration not stated), for which the inhibition is 86.2% (active).

On to `O=C(Cn1cnc2ccccc2c1=O)NCC1COc2ccccc2O1` (configuration not stated), for which the inhibition is 9.26% (inactive).

For the compound `CCCc1ccc(OCCNC(=O)c2ccccc2Br)cc1`, the inhibition is -12.5% (inactive).

Turning to `COc1ccc(C(=O)n2nc(-c3ccc(Cl)cc3)nc2N)cc1OC`, the inhibition is 64.1% (active).
